Tests used:
Experiment in all cases: PBM binding z-score (relative to random genomic background probes); higher = stronger binding; sequences stand for … in GC…GCGATTGACAGCGTAGAATGAAGG
[1] = system: RARb homodimer (NR concentration 270 nM)
How it was run: (§1)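 Binding z-scores take random background probes as their reference. They come from custom Agilent 4×180K protein-binding microarrays incubated 1 h with ligand-free nuclear receptor dimers, with antibodies against each partner (one per run) detecting binding. Scanned fluorescence was regression-normalized.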

[2] = system: RARg:RXRa (NR concentration 270 nM, RXRa partner concentration 90 nM)
How it was run: as §1

[3] = system: RARg homodimer (NR concentration 270 nM)
How it was run: as §1

[4] = system: RXRa DBDmut IVT, anti-RXR (DBD mutation: RXRa K156A/R161A, NR concentration 90 nM)
How it was run: as §1

[5] = system: RXRa homodimer (NR concentration 180 nM)
How it was run: as §1

[6] = system: THRa:RXRa (NR concentration 90 nM, RXRa partner concentration 90 nM)
How it was run: as §1

[7] = system: THRa homodimer (NR concentration 90 nM)
How it was run: as §1

[8] = system: VDR homodimer (NR concentration 270 nM)
How it was run: as §1

Row | Sequence | PBM binding z-score [1] | PBM binding z-score [2] | PBM binding z-score [3] | PBM binding z-score [4] | PBM binding z-score [5] | PBM binding z-score [6] | PBM binding z-score [7] | PBM binding z-score [8]
1 | CCTTACGGGTCACTGACAGGTTATTGCATTTGGA | 3.24 | 5.55 | 4.57 | 1.94 | 5.07 | 2.92 | 0.504 | 1.45
2 | TCATATAGGTAAACAGGTGAACGTCCGTAAGTTA | 0.948 | 0.887 | 0.712 | 1.31 | 1.28 | 1.12 | 0.353 | 0.243
3 | GCATATAGATAATACAAGGTGAAAGTCCGATTGT | 0.678 | 0.441 | 0.694 | 0.234 | 0.586 | 2.26 | 0.964 | 0.0275
4 | ATATGTAGGTTAGCAGGGGTCATTCAGACTAGGC | 4.08 | 5.19 | 3.61 | 1.99 | 6.36 | 4.61 | 1.78 | 5.34
5 | ATCTCTAGATAAGACTCAGTTCAGTGAAGAACGC | 0.0113 | -0.0447 | 0.323 | 0.327 | -0.154 | 0.116 | -0.107 | 1.02
6 | CGAACTAGGTCACGAAAGGTCAAAGTCGAATGAC | 6.05 | 7.91 | 8.67 | 2.37 | 8.55 | 5.01 | 2.52 | 3.39
7 | TTACCAAGGTGAAGGTGGTTGATCCCTCTGTAGA | 0.653 | 0.26 | 0.431 | -0.51 | 0.689 | 1.78 | 0.829 | -0.454
8 | TCGAGTAGGTTACCAATGGGGCATTAAGCTTTCT | 0.561 | 0.966 | 0.213 | 0.338 | 0.336 | -0.0215 | -0.627 | -0.636
9 | TGAATGAGGTTAAAGATCAGGGAGCGTGGCGTCG | 0.534 | 1.95 | 0.676 | 0.869 | 3.86 | 2.43 | 0.271 | -0.0422
10 | ATGTGTAGGTTATCGGGTCATTCAGTTTGCGCAT | 3.35 | 3.59 | 2.67 | 1.75 | 3.57 | 3.57 | 3.71 | 3.91
11 | TCACATAGGTAAAGGTGAAAGTCGAACGATATGA | 1.65 | 1.65 | 1.26 | 1.26 | 2.34 | 1.44 | -0.0581 | -0.223
12 | CGTCCAAGGTCAGCAGGTCAGTAAAAGCGACGTG | 4.97 | 6.32 | 6.68 | 2.49 | 5.07 | 3.97 | 2.48 | 1.81
13 | AGACAAAGTTCACTAGGTAACGTAAGATTCAGCT | 3.8 | 4.72 | 5.53 | 4.31 | 3.69 | 2.09 | -0.00149 | 3.48
14 | TGAATGAGGTCATAAGATCAGGGAACGTTGCAAA | 3.34 | 5.65 | 5 | 3.74 | 5.88 | 3.85 | 2.43 | 3.77
15 | ATCTCCAGGTAACCAAGTTCAGTGAATGCCGAAC | 1.58 | 0.664 | 0.86 | 1.06 | 0.486 | 1.96 | 1.31 | 3.04
16 | CAGCCTAGGTCAGGTCCAGTATAGGAGGAACGTT | 1.98 | 2.25 | 3.33 | -0.0428 | 1.14 | 1.68 | 0.525 | 0.207
17 | CCTGCTAGGTCATAGTCAGCTAATCTACAGTATG | 2.32 | 3.3 | 3.57 | 2.08 | 2.13 | 2.62 | 0.766 | 0.519

Row | Sequence | PBM binding z-score [1] | PBM binding z-score [2] | PBM binding z-score [3] | PBM binding z-score [4] | PBM binding z-score [5] | PBM binding z-score [6] | PBM binding z-score [7] | PBM binding z-score [8]
18 | CCTACTGGGCCATTCAGAGGTCATTTATCATATG | 3.73 | 3.91 | 2.73 | 1.47 | 3.27 | 3.12 | 1.45 | 4.04
19 | ATCTCTAGGTAAAAGTTCCGTGAATCCCGAGGAT | -0.157 | 0.0505 | 0.279 | 0.162 | 0.162 | 0.383 | 0.302 | 0.13
20 | TCTGCCAGGTCAGTTGGTCAGCTAACGAGCTGCC | 2.77 | 2.86 | 3.55 | 0.569 | 1.12 | 2.11 | 0.521 | -0.514
21 | GCTAGTTGGTCAGTACAAGGTCACACACCGGTCG | 4.39 | 4.09 | 3.66 | 0.602 | 3.47 | 4.02 | 4 | 2.53
22 | ATCGAAAGGTCGTGAGGTTAGTATACAGAAAGGC | 3.14 | 4.88 | 4.09 | 1.9 | 5.43 | 3.2 | 1.07 | 1.84
23 | CCAGACAGGTGAACGGTAACTCAGTCTGGTACGC | 0.435 | 0.292 | 0.535 | -0.0435 | 0.416 | 0.0165 | -0.646 | -0.453
24 | TCTAGCAGGCCGGAGGGTCACTCAAGAGGTACGG | 2.33 | 2.01 | 1.52 | 0.00965 | 2.13 | 1.44 | -0.391 | 0.104
25 | GCTTGTAGATCAAGGTTATGAAAGACTAAGCTAA | 0.411 | 0.306 | 0.25 | -0.2 | 0.623 | 1.36 | -0.196 | -0.036
26 | CCGACTGGGGCAAGGTAACCATAACGCACAGCCA | 0.426 | 0.417 | 0.527 | -0.495 | 0.481 | 0.522 | 0.219 | -0.0983
27 | AGTGAAAGTTCACTAGGTAACGTAAGATTCAGCT | 3.4 | 4.46 | 5.32 | 3.84 | 3.77 | 1.96 | -0.00547 | 3.15
28 | GGAACGAGGGCAAAGTTGAGAGCATCTGTCGACG | 1.51 | 2.51 | 1.87 | 2.46 | 2.33 | 1.53 | -0.419 | 1.38
29 | TCTTGTAGATCAACAAGAGGTTAAGAAAGATCGA | 0.756 | 1.56 | 0.53 | -0.00375 | 1.4 | 1.22 | -0.94 | -0.26
30 | CCTTACTGGTCACGAGGTTATAGCACGACGAGCG | 1.98 | 2.5 | 1.86 | 0.396 | 2.28 | 1.91 | 1.11 | 1.13
31 | ACTATTAGTTAACTTAGGGCAACCGATACGACGC | 0.839 | 0.89 | 1 | 0.837 | 0.532 | 1.88 | 0.447 | 0.283
32 | ACATGTAGGTTATCGGGTCATTCAGTTTGCGCAT | 3.23 | 3.35 | 2.41 | 1.87 | 3.6 | 3.32 | 3.05 | 4.06
33 | TCTCCTAGGTCAACGATGGTCAGCTAATCTGCTA | 3.61 | 4.5 | 5.72 | 1.41 | 3.49 | 3.32 | 1.59 | 0.166
34 | GCTATTAGCTGAAAGGGCAACCGAATGATTCTCG | 1.53 | 0.817 | 0.974 | 0.616 | 0.703 | 0.363 | -0.714 | -0.0197

From the supplement of paper PMC6555819
